Results published in PubChem BioAssay (EPA / NIEHS).
Active and inactive are the calls of the source. How the source made its calls: active means hit-call score of the fitted dose curve at least 0.9, where 1 is the maximum; inactive means score below 0.9.

Assays:
[1] = read-out: Cyclin D2 (CCND2), CCND2 (gene 894); assay: LTEA_HepaRG_CCND2: Life Technologies and Expression Analysis (LTEA) Assay for Cyclin D2 (CCND2) using HepaRG (AID 2283449); conditions: mRNA level, 48 h; actives raise or lower the signal;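 further: CCND2 transcript measured by TaqMan qRT-PCR and normalised to three housekeeping genes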
Outline: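 Chemicals in 0.5% DMSO, eight half-log concentrations from 100 uM top, were applied in duplicate for 48 h to human HepaRG cells in serum-free induction medium. CCND2 mRNA by TaqMan qRT-PCR, normalised to ACTB/GAPDH/POLR2A; bidirectional fit versus DMSO.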

[2] = read-out: Cyclin Dependent Kinase Inhibitor 1A (CDKN1A), CDKN1A (gene 1026); assay: LTEA_HepaRG_CDKN1A: Life Technologies and Expression Analysis (LTEA) Assay for Cyclin Dependent Kinase Inhibitor 1A (CDKN1A) using HepaRG (AID 2283450); conditions: mRNA level, 48 h; actives raise or lower the signal
Outline: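 HepaRG, 48 h dosing, 8-pt half-log series from 100 uM top, 0.5% DMSO vehicle, duplicates. Readout: TaqMan qRT-PCR of CDKN1A transcript, housekeeping-normalized (ACTB, GAPDH, POLR2A). Up/down curve fit relative to DMSO.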

[3] = read-out: Cyclin D1 (CCND1), CCND1 (gene 595); assay: LTEA_HepaRG_CCND1: Life Technologies and Expression Analysis (LTEA) Assay for Cyclin D1 (CCND1) using HepaRG (AID 2283451); conditions: mRNA level, 48 h; actives raise or lower the signal;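 on AC50: TaqMan qRT-PCR transcript level normalised to ACTB GAPDH and POLR2A housekeeping genes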
Outline: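 qRT-PCR (Fluidigm 96.96 array) read-out of transcript level, housekeeping-normalized (ACTB/GAPDH/POLR2A). HepaRG cells, 48 h chemical exposure, 8-point half-log series from 100 uM, 0.5% DMSO vehicle; gain or loss relative to DMSO baseline.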

[4] = read-out: catalase (CAT), CAT (gene 847); assay: LTEA_HepaRG_CAT: Life Technologies and Expression Analysis (LTEA) Assay for catalase (CAT) using HepaRG (AID 2283452); conditions: mRNA level, 48 h; actives raise or lower the signal
Outline: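 HepaRG cells in serum-free induction medium, 0.5% DMSO vehicle, exposed 48 h in duplicate over 8 half-log concentrations from 100 uM. CAT mRNA measured by qRT-PCR, normalized to ACTB, GAPDH, POLR2A; bidirectional fit versus DMSO.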

[5] = read-out: flavin-containing dimethylaniline monooxygenases 3 (FMO3), FMO3 (gene 2328); assay: LTEA_HepaRG_FMO3: Life Technologies and Expression Analysis (LTEA) Assay for flavin-containing dimethylaniline monooxygenases 3 (FMO3) using HepaRG (AID 2283453); conditions: mRNA level, 48 h; actives raise or lower the signal
Outline: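 Differentiated HepaRG cells in serum-free induction medium, exposed 48 h in duplicate to 8 half-log concentrations up to 100 uM in 0.5% DMSO. FMO3 mRNA by qRT-PCR, normalized to ACTB, GAPDH, POLR2A; bidirectional fit vs DMSO.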

[6] = read-out: Cytochrome P450 (CYP1A1), CYP1A1 (gene 1543); assay: LTEA_HepaRG_CYP1A1: Life Technologies and Expression Analysis (LTEA) Assay for Cytochrome P450 (CYP1A1) using HepaRG (AID 2283454); conditions: mRNA level, 48 h; actives raise or lower the signal
Outline: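 qRT-PCR read-out: CYP1A1 transcript normalized to three housekeeping genes, fitted bidirectionally against 0.5% DMSO vehicle baseline. Human HepaRG cells, 48 h chemical exposure, 8-point half-log series topping at 100 uM.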

[7] = read-out: CFLAR gene, CFLAR (gene 8837); assay: LTEA_HepaRG_CFLAR: Life Technologies and Expression Analysis (LTEA) Assay for CFLAR gene using HepaRG (AID 2283455); conditions: mRNA level, 48 h; actives raise or lower the signal
Outline: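 Differentiated HepaRG cells in serum-free induction medium were exposed 48 h in duplicate to eight half-log concentrations up to 100 uM in 0.5% DMSO; mRNA measured by TaqMan qRT-PCR, normalized to ACTB, GAPDH, POLR2A; bidirectional fitting versus DMSO.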

[8] = read-out: Forkhead box O1 (FOXO1), FOXO1 (gene 2308); assay: LTEA_HepaRG_FOXO1: Life Technologies and Expression Analysis (LTEA) Assay for Forkhead box O1 (FOXO1) using HepaRG (AID 2283456); conditions: mRNA level, 48 h; actives raise or lower the signal
Outline: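 Differentiated HepaRG cells, in serum-free induction medium with 0.5% DMSO, exposed 48 h in duplicate to 8-point half-log series from 100 uM. FOXO1 mRNA measured by TaqMan qRT-PCR, normalized to ACTB, GAPDH, POLR2A; bidirectional fit versus DMSO.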

[9] = read-out: growth arrest and DNA damage 45 (GADD45A), GADD45A (gene 1647); assay: LTEA_HepaRG_GADD45A: Life Technologies and Expression Analysis (LTEA) Assay for growth arrest and DNA damage 45 (GADD45A) using HepaRG (AID 2283458); conditions: mRNA level, 48 h; actives raise or lower the signal
Outline: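 Cells plated and cultured 48 h, switched to serum-free induction medium, then dosed for 48 h (100 uM top, half-log dilutions, 0.5% DMSO). RNA was isolated and transcript measured by Fluidigm qRT-PCR.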

[10] = read-out: Forkhead box O3 (FOXO3), FOXO3 (gene 2309); assay: LTEA_HepaRG_FOXO3: Life Technologies and Expression Analysis (LTEA) Assay for Forkhead box O3 (FOXO3) using HepaRG (AID 2283459); conditions: mRNA level, 48 h; actives raise or lower the signal
Outline: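 Differentiated human HepaRG cells, 48 h post-plating, exposed in duplicate for 48 h in serum-free induction medium; 8-point half-log series from 100 uM in 0.5% DMSO. FOXO3 mRNA by TaqMan qRT-PCR, normalized to ACTB/GAPDH/POLR2A; bidirectional fit versus DMSO.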

[11] = read-out: growth arrest and DNA damage 45 (GADD45B), GADD45B (gene 4616); assay: LTEA_HepaRG_GADD45B: Life Technologies and Expression Analysis (LTEA) Assay for growth arrest and DNA damage 45 (GADD45B) using HepaRG (AID 2283461); conditions: mRNA level, 48 h; actives raise or lower the signal
Outline: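 qRT-PCR read-out (Fluidigm TaqMan, housekeeping-normalized) of mRNA change in human HepaRG cells after 48 h chemical exposure; 8-point curve, top 100 uM, half-log steps, 0.5% DMSO vehicle; gain or loss fitted relative to DMSO baseline.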

[12] = read-out: ABC Transporter (ABCC3), ABCC3 (gene 8714); assay: LTEA_HepaRG_ABCC3: Life Technologies and Expression Analysis (LTEA) Assay for ABC Transporter (ABCC3) using HepaRG (AID 2283462); conditions: mRNA level, 48 h; actives raise or lower the signal
Outline: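 qRT-PCR read-out of ABCC3 transcript, normalized to three housekeeping genes (ACTB, GAPDH, POLR2A), after 48 h chemical exposure of human HepaRG cells. Eight half-log concentrations, highest 100 uM, in 0.5% DMSO; gain or loss fitted relative to DMSO baseline.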

[13] = read-out: ABC Transporter (ABCB11), ABCB11 (gene 8647); assay: LTEA_HepaRG_ABCB11: Life Technologies and Expression Analysis (LTEA) Assay for ABC Transporter (ABCB11) using HepaRG (AID 2283463); conditions: mRNA level, 48 h; actives raise or lower the signal
Outline: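 Differentiated human HepaRG cells in serum-free induction medium, dosed in duplicate for 48 h. Eight-point half-log series from 100 uM in 0.5% DMSO; ABCB11 mRNA by qRT-PCR, normalized to ACTB, GAPDH, POLR2A, fitted bidirectionally versus DMSO.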

[14] = read-out: ABC Transporter (ABCC2), ABCC2 (gene 1244); assay: LTEA_HepaRG_ABCC2: Life Technologies and Expression Analysis (LTEA) Assay for ABC Transporter (ABCC2) using HepaRG (AID 2283464); conditions: mRNA level, 48 h; actives raise or lower the signal
Outline: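 qRT-PCR (TaqMan, Fluidigm array) read-out of ABCC2 mRNA, normalized to three housekeeping genes. Differentiated HepaRG cells were treated 48 h in serum-free induction medium with 8-point half-log series from 100 uM in 0.5% DMSO; curves fitted bidirectionally relative to DMSO.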

[15] = read-out: Broad substrate specificity ATP-binding cassette transporter ABCG2 (Homo sapiens) (UniProt Q9UNQ0); assay: LTEA_HepaRG_ABCG2: Life Technologies and Expression Analysis (LTEA) Assay for ABC Transporter (ABCG2) using HepaRG (AID 2283465); conditions: mRNA level, 48 h; actives raise or lower the signal
Outline: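 Differentiated HepaRG cells were exposed for 48 h in serum-free induction medium to 8 half-log concentrations, top 100 uM, in 0.5% DMSO. ABCG2 mRNA was measured by qRT-PCR, normalized to ACTB, GAPDH and POLR2A, with bidirectional fitting versus DMSO.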

[16] = read-out: ATP-citrate lyase (ACLY), ACLY (gene 47); assay: LTEA_HepaRG_ACLY: Life Technologies and Expression Analysis (LTEA) Assay for ATP-citrate lyase (ACLY) using HepaRG (AID 2283466); conditions: mRNA level, 48 h; actives raise or lower the signal
Outline: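 Differentiated HepaRG cells exposed 48 h in serum-free induction medium to eight half-log concentrations up to 100 uM in 0.5% DMSO, duplicates. Transcript measured by Fluidigm TaqMan qRT-PCR, normalized to ACTB, GAPDH, POLR2A; bidirectional fit versus DMSO.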

[17] = read-out: Peroxisomal acyl-coenzyme A oxidase 1 (ACOX1) gene, ACOX1 (gene 51); assay: LTEA_HepaRG_ACOX1: Life Technologies and Expression Analysis (LTEA) Assay for Peroxisomal acyl-coenzyme A oxidase 1 (ACOX1) gene using HepaRG (AID 2283467); conditions: mRNA level, 48 h; actives raise or lower the signal
Outline: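 HepaRG cells, plated 48 h then switched to serum-free induction medium, were exposed in duplicate for 48 h to 8-point half-log concentrations up to 100 uM in 0.5% DMSO. ACOX1 mRNA was measured by qRT-PCR, normalized to ACTB/GAPDH/POLR2A, and fitted bidirectionally versus DMSO.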

[18] = read-out: Alkaline Phosphatase, Placental (ALPP) gene, ALPP (gene 250); assay: LTEA_HepaRG_ALPP: Life Technologies and Expression Analysis (LTEA) Assay for Alkaline Phosphatase, Placental (ALPP) gene using HepaRG (AID 2283468); conditions: mRNA level, 48 h; actives raise or lower the signal
Outline: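 qRT-PCR readout of ALPP mRNA (Fluidigm TaqMan), normalized to ACTB/GAPDH/POLR2A, after 48 h chemical exposure of HepaRG cells; 8-point half-log series, top 100 uM, 0.5% DMSO vehicle. Bidirectional curve fit versus DMSO baseline.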

[19] = CEETOX_H295R_TESTO: CeeTox H295R High-throughput Steroidogenesis Assay for Testosterone (TESTO) (AID 2283457); conditions: actives raise or lower the signal
Outline: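 Readout: testosterone quantified by HPLC-MS/MS (C18, ESI positive) after MTBE liquid-liquid extraction of culture medium. Cells were H295R, 48 h chemical exposure per OECD 456 with modifications. Gain or loss of signal fitted relative to DMSO.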

[20] = read-out: ABC Transporter (ABCB1), ABCB1 (gene 5243); assay: LTEA_HepaRG_ABCB1: Life Technologies and Expression Analysis (LTEA) Assay for ABC Transporter (ABCB1) using HepaRG (AID 2283460); conditions: mRNA level, 48 h; actives raise or lower the signal
Outline: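 HepaRG cells exposed in duplicate for 48 h in serum-free induction medium to eight half-log concentrations up to 100 uM in 0.5% DMSO. ABCB1 mRNA quantified by qRT-PCR, normalised to ACTB, GAPDH and POLR2A; fitted bidirectionally versus DMSO.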

Measured: AC50

Broad substrate specificity ATP-binding cassette transporter ABCG2 (Homo sapiens), sequence (Q9UNQ0 whole entry, looked up): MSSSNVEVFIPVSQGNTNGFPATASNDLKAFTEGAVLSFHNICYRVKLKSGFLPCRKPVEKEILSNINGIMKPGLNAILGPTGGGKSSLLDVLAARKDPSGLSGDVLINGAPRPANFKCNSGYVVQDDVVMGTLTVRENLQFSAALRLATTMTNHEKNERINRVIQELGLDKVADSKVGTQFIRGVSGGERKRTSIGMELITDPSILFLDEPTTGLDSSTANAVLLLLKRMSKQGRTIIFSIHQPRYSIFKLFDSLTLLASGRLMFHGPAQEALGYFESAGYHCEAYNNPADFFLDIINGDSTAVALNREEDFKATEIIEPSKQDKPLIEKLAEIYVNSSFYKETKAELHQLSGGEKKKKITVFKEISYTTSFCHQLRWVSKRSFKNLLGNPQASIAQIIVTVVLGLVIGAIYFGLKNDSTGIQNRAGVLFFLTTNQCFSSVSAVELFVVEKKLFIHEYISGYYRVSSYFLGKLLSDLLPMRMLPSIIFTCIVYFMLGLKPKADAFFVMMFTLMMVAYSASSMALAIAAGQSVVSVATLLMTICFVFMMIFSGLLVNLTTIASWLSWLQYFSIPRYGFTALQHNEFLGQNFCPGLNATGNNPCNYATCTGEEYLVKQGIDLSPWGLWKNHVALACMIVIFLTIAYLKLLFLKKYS

Cc1cccc([N+](=O)[O-])c1C
not listed: [19] | [20]
inactive: all other assays above

COc1ccc(S(=O)(=O)N2C(=O)[C@@](c3ccccc3OC)(N3C[C@H](O)C[C@H]3C(=O)N(C)C)c3cc(Cl)ccc32)c(OC)c1
active: [2] 84.9 µM | [3] 85.5 µM | [4] 23.7 µM | [5] 43.3 µM | [8] 35.9 µM | [9] 87.9 µM | [12] 50 µM | [13] 14.9 µM | [14] 31.4 µM | [15] 11.7 µM | [16] 90.5 µM | [17] 17.6 µM | [18] 29.5 µM
inactive: [1] | [6] | [7] | [19] | [10] | [20] | [11]

CCCCCCCCCCC
active: [6] 50 µM
not listed: [19]
inactive: all other assays above
